Activity calls are given as the source filed them.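 The calls were made as follows: active = NF-kB reporter IC50 at most 10 µM, IL-8 IC50 within fivefold of it with bacterial filtrate but not with TNF-alpha; inactive = the rest.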

This assay can be described thus: inhibitors of NFkB activation in CF airway cells, SAR follow-up, KKLEB cells, panel, IL8 HTRF, NFkB-GFP (AID 651592).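 Also: immortalized cystic fibrosis airway epithelial KKLEB cells with an NF-kB GFP reporter.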 The following applies: PAF/TNFa-induced NFkB-GFP / IL8 HTRF, CF-PAF assay, mean of runs. (In general: TR-FRET usually uses a lanthanide donor and a delayed reading to cut background.)
As to `O=C(Nc1ccc(N2CCN(C(=O)c3ccccc3F)CC2)cc1)c1ccccn1`, the result was inactive.

Take `O=C(Nc1ccc(N2CCN(C(=O)c3ccccc3F)CC2)cc1)c1ccncc1`: the call was inactive.

With `O=C(Nc1ccc(N2CCN(C(=O)c3ccccc3F)CC2)cc1)c1cccc(Br)c1`, the molecule was classed as inactive.

On to `O=C(Nc1ccc(N2CCN(C(=O)c3ccc(F)cc3)CC2)cc1)c1cc(Br)cc(Br)c1`, for which the result was inactive.

On to `O=C(Nc1ccc(N2CCN(C(=O)c3ccccc3F)CC2)cc1)c1cccnc1`, for which the molecule was called inactive.

Take `O=C(Nc1ccc(N2CCN(C(=O)c3ccccc3)CC2)cc1)c1ccncc1`: the result was inactive.

Regarding `Cc1ccc(CNCc2cc3c(C(C)(C)C)nn(-c4ccccc4)c3[nH]c2=O)cc1`, the molecule was called inactive.

Turning to `O=C(Nc1ccc(N2CCN(C(=O)c3ccccc3)CC2)cc1)c1ccccn1`, the molecule was called inactive.

With `O=C(Nc1ccc(N2CCN(C(=O)c3ccccc3Cl)CC2)cc1)c1cncc(Br)c1`, the molecule was called active.

As to `O=C(Nc1ccc(N2CCN(C(=O)c3ccccc3)CC2)cc1)c1cncc(Br)c1`, the result was active.

Regarding `O=C(Nc1ccc(N2CCN(C(=O)c3ccccc3)CC2)cc1)c1cccnc1`, the result was inactive.

As to `Cc1ccc(NCc2cc3c(C(C)(C)C)nn(-c4ccccc4)c3[nH]c2=O)cc1`, the outcome was inactive.

Regarding `O=C(Nc1ccc(N2CCN(C(=O)c3ccc(F)cc3)CC2)cc1)c1cccnc1`, the result was inactive.

Consider `O=C(Nc1ccc(N2CCN(C(=O)c3ccccc3F)CC2)cc1)c1ccccc1`, for which the result was inactive.

In the case of `O=C(Nc1ccc(N2CCN(C(=O)c3ccccc3Cl)CC2)cc1)c1ccncc1`, the call was inactive.

For the molecule `O=C(Nc1ccc(N2CCN(C(=O)c3ccc(F)cc3)CC2)cc1)c1ccccc1`, the molecule was classed as inactive.

As for `O=C(Nc1ccc(N2CCN(C(=O)c3ccc(F)cc3)CC2)cc1)c1cccc(Br)c1`, the call was inactive.

Regarding `O=C(Nc1ccc(N2CCN(C(=O)c3ccccc3)CC2)cc1)c1cc(Br)cc(Br)c1`, the call was inactive.

As for `O=C(Nc1ccc(N2CCN(C(=O)c3ccc(F)cc3)CC2)cc1)c1ccncc1`, the result was inactive.

Take `CCOc1ccc(NCc2cc3c(C)nn(-c4ccccc4)c3[nH]c2=O)cc1`: the molecule was called inactive.

With `CCOc1ccc(NCc2cc3c(C(C)(C)C)nn(-c4ccccc4)c3[nH]c2=O)cc1`, the molecule was called inactive.

`CCOc1ccc(NCc2cc3c(-c4ccc(OC)c(OC)c4)nn(-c4ccccc4)c3[nH]c2=O)cc1`: the molecule was called inactive.

As for `CCOc1ccc(NCc2cc3c(-c4ccc(F)cc4)nn(-c4ccccc4)c3[nH]c2=O)cc1`, the outcome was active.

Take `O=C(Nc1ccc(N2CCN(C(=O)c3ccccc3Cl)CC2)cc1)c1ccccn1`: the outcome was inactive.

On to `O=C(Nc1ccc(N2CCN(C(=O)c3ccccc3Cl)CC2)cc1)c1ccccc1`, for which the call was active.

On to `O=C(Nc1ccc(N2CCN(C(=O)c3ccccc3F)CC2)cc1)c1cc(Br)cc(Br)c1`, for which the outcome was inactive.

Consider `O=C(Nc1ccc(N2CCN(C(=O)c3ccc(F)cc3)CC2)cc1)c1cncc(Br)c1`, for which the molecule was called active.

For `O=C(Nc1ccc(N2CCN(C(=O)c3ccccc3)CC2)cc1)c1cccc(Br)c1`, the molecule was called inactive.

Take `O=C(Nc1ccc(N2CCN(C(=O)c3ccc(F)cc3)CC2)cc1)c1ccccn1`: the molecule was classed as inactive.

For the molecule `O=C(Nc1ccc(N2CCN(C(=O)c3ccccc3Cl)CC2)cc1)c1cc(Br)cc(Br)c1`, the call was inactive.

Consider `O=C(Nc1ccc(N2CCN(C(=O)c3ccccc3Cl)CC2)cc1)c1cccc(Br)c1`, for which the outcome was inactive.

With `O=C(Nc1ccc(N2CCN(C(=O)c3ccccc3Cl)CC2)cc1)c1cccnc1`, the molecule was classed as inactive.

Turning to `O=C(Nc1ccc(N2CCN(C(=O)c3ccccc3)CC2)cc1)c1ccccc1`, the molecule was called inactive.

On to `CCOc1ccc(NCc2cc3c(C(C)(C)C)nn(-c4ccc(Cl)cc4)c3[nH]c2=O)cc1`, for which the molecule was classed as inactive.
